Laboratory results taken from PubChem BioAssay AID1159580 (chemical genetic matrix, 2015).
“And” between values parts separate entries of the source, which are not always exact repeats. Equal values may be shown once. The whole screen tested about 5,500 compounds, of which about 2,000 (36%) were called active. About 18% were inconclusive and are not listed. Cut-off read from the data, not from the text of the source: active = normalized growth mostly below about 0.91 (no sharp cut-off); inconclusive = no clear call, values can overlap the other calls; inactive = mostly above about 0.92. The list shows a part of the results.

Test: chemical genetic growth profiling, strain panel (AID 1159580);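 note: tested at 20 µM; growth read once vehicle control cultures reached saturation at 30 °C; 1 = growth at the plate median or of vehicle wells; lower values mean less growth of the strain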
Conditions: S. cerevisiae deletion strains, growth OD

Measured: normalized growth

OCCN1CCN(CCCN2c3ccccc3Sc3ccc(C(F)(F)F)cc32)CC1
inactive: locus YAL013W, strain DEP1, stronger effect = lower value 0.947 and 0.96 | locus YAL030W, strain snc1, stronger effect = lower value 0.984 | locus YAL040C, strain CLN3, stronger effect = lower value 1.01 | locus YBL061C, strain skt5, stronger effect = lower value 0.951 | locus YBR009C, strain hhf1, stronger effect = lower value 0.935 | locus YBR171W, strain sec66, stronger effect = lower value 0.992 | locus YBR229C, strain ROT2, stronger effect = lower value 0.987 | locus YBR231C, strain swc5, stronger effect = lower value 0.964 | locus YBR279W, strain paf1, stronger effect = lower value 0.953 | locus YCL011C, strain gbp2, stronger effect = lower value 0.919 | locus YCL016C, strain dcc1, stronger effect = lower value 0.937 | locus YCL029C, strain bik1, stronger effect = lower value 0.978 | locus YCL061C, strain MRC1 (second series), stronger effect = lower value 0.957 | locus YCL069W, strain vba3, stronger effect = lower value 0.995 | locus YCR088W, strain abp1, stronger effect = lower value 0.987 | locus YDL005C, strain med2, stronger effect = lower value 1 | locus YDL035C, strain GPR1, stronger effect = lower value 0.928 | locus YDL040C, strain nat1, stronger effect = lower value 0.98 | locus YDL074C, strain BRE1, stronger effect = lower value 0.808 | locus YDL101C, strain DUN1, stronger effect = lower value 0.979 | locus YDL134C, strain PPH21, stronger effect = lower value 0.977 | locus YDL185W, strain tfp1, stronger effect = lower value 0.981 | locus YDL192W, strain arf1, stronger effect = lower value 0.963 | locus YDR001C, strain nth1, stronger effect = lower value 0.989 | locus YDR101C, strain arx1, stronger effect = lower value 0.933 | locus YDR150W, strain NUM1, stronger effect = lower value 0.997 | locus YDR159W, strain sac3, stronger effect = lower value 0.992 | locus YDR162C, strain NBP2, stronger effect = lower value 0.947 | locus YDR297W, strain sur2, stronger effect = lower value 0.981 | locus YDR318W, strain mcm21, stronger effect = lower value 0.947 | locus YDR334W, strain swr1, stronger effect = lower value 0.987 | locus YDR335W, strain msn5, stronger effect = lower value 0.972 | locus YDR363W, strain ESC2, stronger effect = lower value 0.978 | locus YDR392W, strain spt3, stronger effect = lower value 1.06 | locus YDR502C, strain sam2, stronger effect = lower value 0.939 | locus YEL003W, strain gim4, stronger effect = lower value 0.982 | locus YEL037C, strain rad23, stronger effect = lower value 0.994 | locus YEL061C, strain CIN8 (second series), stronger effect = lower value 0.973 | locus YEL061C, strain CIN8, stronger effect = lower value 0.996 | locus YER002W, strain NOP16, stronger effect = lower value 1 | locus YER015W, strain faa2, stronger effect = lower value 0.931 | locus YER016W, strain bim1, stronger effect = lower value 0.979 | locus YER110C, stronger effect = lower value 0.996 | locus YER111C, strain swi4, stronger effect = lower value 0.986 | locus YER155C, strain BEM2 (second series), stronger effect = lower value 1 | locus YER155C, strain BEM2, stronger effect = lower value 0.989 | locus YER167W, strain BCK2, stronger effect = lower value 0.974 | locus YGL078C, strain dbp3, stronger effect = lower value 0.986 | locus YGL086W, strain mad1, stronger effect = lower value 0.964 | locus YGL167C, strain pmr1, stronger effect = lower value 0.976 | locus YGL173C, strain kem1, stronger effect = lower value 0.964 | locus YGL227W, strain vid30, stronger effect = lower value 0.984 | locus YGL240W, strain doc1, stronger effect = lower value 0.997 | locus YGL248W, strain PDE1, stronger effect = lower value 0.989 | locus YGL253W, strain hxk2, stronger effect = lower value 0.917 | locus YGR078C, strain PAC10, stronger effect = lower value 0.907 and 0.971 | locus YGR135W, strain pre9, stronger effect = lower value 0.896 | locus YHR013C, strain ard1, stronger effect = lower value 1 | locus YHR027C, strain rpn1, stronger effect = lower value 0.937 | locus YHR030C, strain SLT2, stronger effect = lower value 0.933 | locus YHR079C, strain IRE1 (second series), stronger effect = lower value 0.973 | locus YHR094C, strain hxt1, stronger effect = lower value 0.992 | locus YHR129C, strain ARP1, stronger effect = lower value 0.983 | locus YHR142W, strain chs7, stronger effect = lower value 0.897 | locus YHR200W, strain rpn10, stronger effect = lower value 0.968 | locus YIL066C, strain RNR3, stronger effect = lower value 0.915 | locus YIL073C, strain SPO22, stronger effect = lower value 1.18 | locus YIL125W, strain kgd1, stronger effect = lower value 0.995 | locus YIR030C, strain dcg1, stronger effect = lower value 0.985 | locus YJL092W, strain hpr5, stronger effect = lower value 0.969 | locus YJL095W, strain BCK1 (second series), stronger effect = lower value 0.94 | locus YJL115W, strain asf1, stronger effect = lower value 0.95 | locus YJL129C, strain trk1, stronger effect = lower value 0.96 | locus YJL134W, strain LCB3, stronger effect = lower value 0.997 | locus YJL154C, strain vps35, stronger effect = lower value 0.982 | locus YJL164C, strain tpk1, stronger effect = lower value 0.917 | locus YJL166W, strain qcr8, stronger effect = lower value 0.956 | locus YJL168C, strain set2, stronger effect = lower value 0.991 | locus YJL187C, strain SWE1 (second series), stronger effect = lower value 0.905 | locus YJR043C, strain POL32, stronger effect = lower value 0.971
active: locus YAL021C, strain ccr4, stronger effect = lower value 0.828 | locus YAL026C, strain drs2, stronger effect = lower value 0.0826 | locus YBR021W, strain FUR4, stronger effect = lower value 0.589 | locus YBR023C, strain chs3, stronger effect = lower value 0.899 | locus YDR069C, strain doa4, stronger effect = lower value 0.863 | locus YDR137W, strain rgp1, stronger effect = lower value 1.27 [resistant] | locus YDR195W, strain ref2 1.27 [resistant] | locus YDR388W, stronger effect = lower value 0.878 | locus YFR010W, strain ubp6, stronger effect = lower value 0.839 | locus YGR229C, strain SMI1, stronger effect = lower value 0.602 and 0.781 | locus YGR252W, strain gcn5, stronger effect = lower value 0.664 | locus YJL095W, strain BCK1, stronger effect = lower value 0.794
